For 1 sequence, binding signal results are on record in PMC7862700, “An all-to-all approach to the identification of sequence-specific readers for epigenetic DNA modifications on cytosine”.

Assay in all cases: DAPPL (digital affinity profiling via proximity ligation, sequencing); 10 mM Tris-HCl pH 7.5, 50 mM NaCl, 1 mM DTT, 4% glycerol, room temperature, 30 min; GST-TFs on glutathione beads, 16-mer random dsDNA library, 0.1% formaldehyde crosslink after washing; high values mean tight binding
The target of one test is T1, FEV (Homo sapiens, UniProt Q99581 1-238).
T1 sequence: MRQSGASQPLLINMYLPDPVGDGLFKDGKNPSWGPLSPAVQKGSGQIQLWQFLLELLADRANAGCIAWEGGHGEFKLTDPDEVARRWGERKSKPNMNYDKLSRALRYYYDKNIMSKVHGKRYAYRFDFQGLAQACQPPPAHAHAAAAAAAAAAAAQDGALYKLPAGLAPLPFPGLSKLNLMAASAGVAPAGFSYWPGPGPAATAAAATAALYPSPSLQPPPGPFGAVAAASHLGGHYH
The conditions noted are these: protein: recombinant; tags: N-terminal GST; dsDNA, one strand shown. The method, boiled down: (§1)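 Human transcription factors carrying a GST fusion were produced in yeast, bound to glutathione beads, tagged with DNA barcodes and pooled together with a tag-only sample. Each pool was held with 200 nmole of a random double-stranded 16-mer DNA library in Tris/NaCl/DTT/glycerol buffer for 30 min at room temperature, then washed, crosslinked in 0.1% formaldehyde, proximity-ligated with BsaI/T4 ligase (1 h, 37 °C), PCR-amplified and sequenced on an Illumina NextSeq500. Binding signal is the read frequency of each hexamer for a given factor divided by its frequency in the tag-only sample.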

In another test the target is ETV5 (Homo sapiens, UniProt P41161 1-510). The conditions noted are these: protein: recombinant; tags: N-terminal GST; dsDNA, one strand shown. The method, boiled down: as §1
A further test addresses HSF1 (Homo sapiens, UniProt Q00613 1-529). The conditions noted are these: protein: recombinant; tags: N-terminal GST; chain copies: 3; dsDNA, one strand shown. In outline: as §1
In a further test the target is T2, SPIC (Homo sapiens, UniProt Q8N5J4 1-248).
T2 sequence: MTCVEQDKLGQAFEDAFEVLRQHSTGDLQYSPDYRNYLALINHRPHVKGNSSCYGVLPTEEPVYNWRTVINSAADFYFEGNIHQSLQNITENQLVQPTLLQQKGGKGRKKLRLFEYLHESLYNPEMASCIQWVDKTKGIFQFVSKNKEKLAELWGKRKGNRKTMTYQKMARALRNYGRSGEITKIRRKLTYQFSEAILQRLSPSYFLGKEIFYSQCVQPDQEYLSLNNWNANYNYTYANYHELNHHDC
Conditions: protein: recombinant; tags: N-terminal GST; dsDNA, one strand shown. In outline: as §1

For a further test, the target named is ELF4 (Homo sapiens, UniProt Q99607 1-663). The conditions noted are these: protein: recombinant; tags: N-terminal GST; dsDNA, one strand shown. The method, boiled down: as §1
A further test addresses T3, ELK4 (Homo sapiens, UniProt P28324-2 1-405).
T3 sequence: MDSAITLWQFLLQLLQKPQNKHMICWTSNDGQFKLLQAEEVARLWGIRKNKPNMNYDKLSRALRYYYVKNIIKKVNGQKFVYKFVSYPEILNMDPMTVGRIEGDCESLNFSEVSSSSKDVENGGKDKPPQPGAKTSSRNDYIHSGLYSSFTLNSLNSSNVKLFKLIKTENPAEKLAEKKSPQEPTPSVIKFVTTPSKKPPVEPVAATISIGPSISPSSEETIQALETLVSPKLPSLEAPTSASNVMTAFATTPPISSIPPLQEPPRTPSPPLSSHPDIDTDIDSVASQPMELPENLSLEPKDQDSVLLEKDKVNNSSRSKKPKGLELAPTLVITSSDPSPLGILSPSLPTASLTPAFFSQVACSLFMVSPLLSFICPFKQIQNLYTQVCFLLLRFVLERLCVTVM
The conditions noted are these: protein: recombinant; tags: N-terminal GST; dsDNA, one strand shown. In outline:
as §1

In another test the target is T4, ETV2 (Homo sapiens, UniProt O00321 1-342).
T4 sequence: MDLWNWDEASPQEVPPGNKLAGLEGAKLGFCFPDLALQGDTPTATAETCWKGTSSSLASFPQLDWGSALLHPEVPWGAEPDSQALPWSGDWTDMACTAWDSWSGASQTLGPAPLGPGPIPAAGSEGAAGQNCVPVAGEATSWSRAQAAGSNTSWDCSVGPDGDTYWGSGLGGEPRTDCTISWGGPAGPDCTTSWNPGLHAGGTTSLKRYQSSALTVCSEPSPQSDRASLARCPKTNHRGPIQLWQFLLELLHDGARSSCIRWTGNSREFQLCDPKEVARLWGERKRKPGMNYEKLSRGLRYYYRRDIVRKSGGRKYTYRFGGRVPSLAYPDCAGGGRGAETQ
The conditions noted are these: protein: recombinant; tags: N-terminal GST; dsDNA, one strand shown. In outline:
as §1

A further test has as its target T5, ELF3 (Homo sapiens, UniProt P78545 1-371).
T5 sequence: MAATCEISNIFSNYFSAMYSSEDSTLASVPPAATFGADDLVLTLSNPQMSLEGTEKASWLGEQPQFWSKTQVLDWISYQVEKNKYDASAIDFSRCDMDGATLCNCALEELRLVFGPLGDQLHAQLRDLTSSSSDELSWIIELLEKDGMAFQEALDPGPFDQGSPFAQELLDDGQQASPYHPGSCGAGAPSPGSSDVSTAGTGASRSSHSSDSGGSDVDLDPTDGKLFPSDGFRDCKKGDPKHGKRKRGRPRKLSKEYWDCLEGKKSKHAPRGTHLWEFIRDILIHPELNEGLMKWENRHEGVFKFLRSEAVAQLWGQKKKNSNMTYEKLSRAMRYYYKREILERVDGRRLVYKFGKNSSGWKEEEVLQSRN
The conditions noted are these: protein: recombinant; tags: N-terminal GST; dsDNA, one strand shown. The method, boiled down:
as §1

The next test addresses CRX (Homo sapiens, UniProt O43186 1-299). Conditions: protein: recombinant; tags: N-terminal GST; dsDNA, one strand shown. The method, boiled down: as §1
The target in a further test is ETV1 (Homo sapiens, UniProt P50549 1-477). Conditions: protein: recombinant; tags: N-terminal GST; dsDNA, one strand shown. The method, boiled down: as §1
For a further test, the target named is T6, ERF (Homo sapiens, UniProt P50548 1-548).
T6 sequence: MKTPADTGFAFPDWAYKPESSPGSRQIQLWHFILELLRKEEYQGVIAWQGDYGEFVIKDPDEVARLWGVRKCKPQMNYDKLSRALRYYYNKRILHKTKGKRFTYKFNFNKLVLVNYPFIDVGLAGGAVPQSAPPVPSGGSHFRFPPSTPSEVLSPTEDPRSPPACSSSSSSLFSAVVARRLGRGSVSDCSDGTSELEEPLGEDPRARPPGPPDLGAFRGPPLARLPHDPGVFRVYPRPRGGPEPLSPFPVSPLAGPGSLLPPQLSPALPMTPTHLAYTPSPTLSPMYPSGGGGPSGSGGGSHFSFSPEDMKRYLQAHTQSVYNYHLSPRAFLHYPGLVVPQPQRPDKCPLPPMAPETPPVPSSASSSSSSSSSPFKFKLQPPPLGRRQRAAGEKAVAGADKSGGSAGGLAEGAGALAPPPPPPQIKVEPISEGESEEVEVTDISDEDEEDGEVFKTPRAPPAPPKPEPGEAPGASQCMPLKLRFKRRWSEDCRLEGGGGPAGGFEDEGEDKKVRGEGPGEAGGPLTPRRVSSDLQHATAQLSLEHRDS
The conditions noted are these: protein: recombinant; tags: N-terminal GST; dsDNA, one strand shown. In outline:
as §1

For the next test, the target named is T7, ETV3L (Homo sapiens, UniProt Q6ZN32 1-361).
T7 sequence: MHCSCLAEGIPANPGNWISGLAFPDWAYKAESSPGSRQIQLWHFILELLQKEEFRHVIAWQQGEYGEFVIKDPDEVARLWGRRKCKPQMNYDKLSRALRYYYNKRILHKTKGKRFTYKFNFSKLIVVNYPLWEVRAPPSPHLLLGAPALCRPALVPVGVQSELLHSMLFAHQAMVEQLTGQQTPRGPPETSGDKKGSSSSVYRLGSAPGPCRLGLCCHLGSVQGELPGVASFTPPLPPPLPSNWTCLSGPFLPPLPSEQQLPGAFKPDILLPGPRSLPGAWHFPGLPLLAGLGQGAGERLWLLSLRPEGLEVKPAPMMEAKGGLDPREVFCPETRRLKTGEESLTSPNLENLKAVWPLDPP
Conditions: protein: recombinant; tags: N-terminal GST; dsDNA, one strand shown. In outline:
as §1

The next test has as its target T8, ETS2 (Homo sapiens, UniProt P15036 1-469).
T8 sequence: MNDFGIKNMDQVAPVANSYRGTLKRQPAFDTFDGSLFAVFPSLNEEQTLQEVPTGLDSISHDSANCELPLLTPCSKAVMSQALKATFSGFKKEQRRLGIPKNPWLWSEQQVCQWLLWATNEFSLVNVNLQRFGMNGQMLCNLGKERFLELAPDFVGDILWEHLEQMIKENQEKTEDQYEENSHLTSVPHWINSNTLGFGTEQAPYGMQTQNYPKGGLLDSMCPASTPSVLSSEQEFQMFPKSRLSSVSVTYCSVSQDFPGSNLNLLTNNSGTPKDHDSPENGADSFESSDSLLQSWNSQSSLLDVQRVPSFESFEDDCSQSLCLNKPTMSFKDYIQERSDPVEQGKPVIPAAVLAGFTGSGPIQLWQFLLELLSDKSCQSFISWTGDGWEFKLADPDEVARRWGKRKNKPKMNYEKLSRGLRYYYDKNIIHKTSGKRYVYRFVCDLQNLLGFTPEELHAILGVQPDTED
Conditions: protein: recombinant; tags: N-terminal GST; dsDNA, one strand shown. In outline:
as §1

The target in the next test is T9, SPDEF (Homo sapiens, UniProt O95238 1-335).
T9 sequence: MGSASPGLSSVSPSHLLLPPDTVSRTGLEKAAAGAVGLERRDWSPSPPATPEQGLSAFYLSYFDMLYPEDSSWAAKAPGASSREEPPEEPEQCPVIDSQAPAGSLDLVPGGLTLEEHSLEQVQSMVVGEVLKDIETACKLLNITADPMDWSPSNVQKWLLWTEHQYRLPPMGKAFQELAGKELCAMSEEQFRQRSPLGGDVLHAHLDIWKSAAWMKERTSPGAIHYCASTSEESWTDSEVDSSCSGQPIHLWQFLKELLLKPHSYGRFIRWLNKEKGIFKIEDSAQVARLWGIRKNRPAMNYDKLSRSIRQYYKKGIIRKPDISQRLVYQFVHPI
The conditions noted are these: protein: recombinant; tags: N-terminal GST; dsDNA, one strand shown. In outline: as §1

The target of the next test is T10, ETV7 (Homo sapiens, UniProt Q9Y603 1-341).
T10 sequence: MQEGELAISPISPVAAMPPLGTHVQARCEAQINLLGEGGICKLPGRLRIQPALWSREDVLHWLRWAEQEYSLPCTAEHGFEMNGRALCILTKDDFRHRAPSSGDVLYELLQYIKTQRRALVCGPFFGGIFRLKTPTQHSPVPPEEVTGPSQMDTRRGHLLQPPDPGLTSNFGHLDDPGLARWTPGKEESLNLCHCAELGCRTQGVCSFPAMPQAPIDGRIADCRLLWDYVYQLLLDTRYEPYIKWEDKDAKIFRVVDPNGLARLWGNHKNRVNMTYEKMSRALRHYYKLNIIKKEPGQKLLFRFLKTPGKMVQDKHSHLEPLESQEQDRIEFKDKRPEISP
The conditions noted are these: protein: recombinant; tags: N-terminal GST; dsDNA, one strand shown. In outline: as §1

The next test deals with T11, ELF5 (Homo sapiens, UniProt Q9UKW6-2 1-255).
T11 sequence: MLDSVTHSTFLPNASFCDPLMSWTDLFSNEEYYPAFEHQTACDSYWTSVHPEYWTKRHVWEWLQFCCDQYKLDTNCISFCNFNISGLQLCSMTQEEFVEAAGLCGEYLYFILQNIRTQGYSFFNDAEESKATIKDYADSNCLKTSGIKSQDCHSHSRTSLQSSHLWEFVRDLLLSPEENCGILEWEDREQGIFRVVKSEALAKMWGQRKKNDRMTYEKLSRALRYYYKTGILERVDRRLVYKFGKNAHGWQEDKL
The conditions noted are these: protein: recombinant; tags: N-terminal GST; dsDNA, one strand shown. In outline: as §1

Another test deals with T12, ETV3 (Homo sapiens, UniProt P41162-2 1-143).
T12 sequence: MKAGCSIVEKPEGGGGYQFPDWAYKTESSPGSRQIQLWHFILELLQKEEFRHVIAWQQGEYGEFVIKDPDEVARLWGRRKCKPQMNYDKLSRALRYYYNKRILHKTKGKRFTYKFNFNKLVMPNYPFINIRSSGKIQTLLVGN
Conditions: protein: recombinant; tags: N-terminal GST; dsDNA, one strand shown. In outline:
as §1

In another test the target is ETV6 (Homo sapiens, UniProt P41212 1-452). Conditions: protein: recombinant; tags: N-terminal GST; dsDNA, one strand shown. In outline: as §1
Sequence of ETV6 (P41212 whole entry): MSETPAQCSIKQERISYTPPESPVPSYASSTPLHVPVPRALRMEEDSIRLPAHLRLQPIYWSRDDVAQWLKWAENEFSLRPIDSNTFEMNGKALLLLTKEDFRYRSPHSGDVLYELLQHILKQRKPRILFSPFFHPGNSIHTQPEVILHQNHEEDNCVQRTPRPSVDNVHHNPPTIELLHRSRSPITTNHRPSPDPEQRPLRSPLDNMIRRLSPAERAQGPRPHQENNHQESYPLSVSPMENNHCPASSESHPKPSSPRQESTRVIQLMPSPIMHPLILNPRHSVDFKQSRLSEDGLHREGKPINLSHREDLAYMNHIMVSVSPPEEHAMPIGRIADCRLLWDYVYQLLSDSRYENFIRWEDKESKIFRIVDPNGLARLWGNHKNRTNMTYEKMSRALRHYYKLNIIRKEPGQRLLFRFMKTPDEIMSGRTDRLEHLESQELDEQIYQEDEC

Sequence of CRX (O43186 whole entry): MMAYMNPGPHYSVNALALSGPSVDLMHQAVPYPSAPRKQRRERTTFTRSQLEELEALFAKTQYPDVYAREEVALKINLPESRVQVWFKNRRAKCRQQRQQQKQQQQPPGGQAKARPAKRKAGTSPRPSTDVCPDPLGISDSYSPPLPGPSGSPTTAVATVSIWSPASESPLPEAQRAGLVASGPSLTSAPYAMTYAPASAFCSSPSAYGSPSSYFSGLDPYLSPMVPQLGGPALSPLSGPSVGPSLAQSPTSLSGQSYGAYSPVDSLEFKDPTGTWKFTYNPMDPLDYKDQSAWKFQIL
Sequence of ELF4 (Q99607 whole entry): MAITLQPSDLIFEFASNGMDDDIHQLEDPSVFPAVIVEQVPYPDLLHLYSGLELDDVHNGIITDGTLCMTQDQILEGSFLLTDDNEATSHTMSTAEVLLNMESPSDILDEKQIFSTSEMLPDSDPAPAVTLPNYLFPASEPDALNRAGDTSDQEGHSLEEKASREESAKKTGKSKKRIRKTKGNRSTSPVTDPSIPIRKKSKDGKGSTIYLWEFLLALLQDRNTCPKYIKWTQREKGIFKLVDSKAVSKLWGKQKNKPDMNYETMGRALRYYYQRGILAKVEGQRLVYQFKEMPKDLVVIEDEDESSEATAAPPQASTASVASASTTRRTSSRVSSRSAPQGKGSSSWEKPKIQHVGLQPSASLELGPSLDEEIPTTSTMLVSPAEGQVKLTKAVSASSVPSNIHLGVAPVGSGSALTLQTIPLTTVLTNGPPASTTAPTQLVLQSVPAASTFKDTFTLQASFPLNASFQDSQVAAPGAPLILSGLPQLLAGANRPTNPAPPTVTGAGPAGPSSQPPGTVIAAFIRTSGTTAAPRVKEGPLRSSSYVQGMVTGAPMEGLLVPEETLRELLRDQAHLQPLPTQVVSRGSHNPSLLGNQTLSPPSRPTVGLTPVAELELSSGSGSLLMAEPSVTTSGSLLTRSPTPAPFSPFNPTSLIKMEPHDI
Sequence of HSF1 (Q00613 whole entry): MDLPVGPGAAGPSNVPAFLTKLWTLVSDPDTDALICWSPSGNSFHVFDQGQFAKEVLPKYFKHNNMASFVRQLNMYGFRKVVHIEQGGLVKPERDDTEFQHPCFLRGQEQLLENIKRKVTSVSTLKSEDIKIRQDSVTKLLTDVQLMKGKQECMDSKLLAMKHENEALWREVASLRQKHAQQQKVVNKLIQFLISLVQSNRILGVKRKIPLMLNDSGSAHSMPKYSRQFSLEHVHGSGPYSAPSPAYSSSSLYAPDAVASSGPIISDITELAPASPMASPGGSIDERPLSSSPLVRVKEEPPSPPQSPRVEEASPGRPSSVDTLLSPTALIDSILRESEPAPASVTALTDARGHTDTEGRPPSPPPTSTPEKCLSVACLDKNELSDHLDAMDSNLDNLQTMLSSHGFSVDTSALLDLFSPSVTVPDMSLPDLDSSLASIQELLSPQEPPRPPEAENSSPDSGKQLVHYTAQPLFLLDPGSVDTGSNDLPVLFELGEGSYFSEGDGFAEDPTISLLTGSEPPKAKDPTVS
Sequence of ETV1 (P50549 whole entry): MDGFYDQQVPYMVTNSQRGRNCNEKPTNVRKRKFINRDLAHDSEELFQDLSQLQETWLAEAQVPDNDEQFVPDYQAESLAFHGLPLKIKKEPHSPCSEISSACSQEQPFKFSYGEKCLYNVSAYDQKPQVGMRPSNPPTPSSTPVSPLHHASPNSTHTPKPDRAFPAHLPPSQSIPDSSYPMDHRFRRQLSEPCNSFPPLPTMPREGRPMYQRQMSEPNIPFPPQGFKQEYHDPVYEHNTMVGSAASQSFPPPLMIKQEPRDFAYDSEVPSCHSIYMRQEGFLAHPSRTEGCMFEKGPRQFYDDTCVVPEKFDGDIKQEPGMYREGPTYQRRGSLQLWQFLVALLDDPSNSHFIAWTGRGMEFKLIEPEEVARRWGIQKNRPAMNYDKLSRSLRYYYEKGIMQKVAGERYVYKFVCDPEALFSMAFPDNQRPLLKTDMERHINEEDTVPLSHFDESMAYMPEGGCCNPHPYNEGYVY
Sequence of ETV5 (P41161 whole entry): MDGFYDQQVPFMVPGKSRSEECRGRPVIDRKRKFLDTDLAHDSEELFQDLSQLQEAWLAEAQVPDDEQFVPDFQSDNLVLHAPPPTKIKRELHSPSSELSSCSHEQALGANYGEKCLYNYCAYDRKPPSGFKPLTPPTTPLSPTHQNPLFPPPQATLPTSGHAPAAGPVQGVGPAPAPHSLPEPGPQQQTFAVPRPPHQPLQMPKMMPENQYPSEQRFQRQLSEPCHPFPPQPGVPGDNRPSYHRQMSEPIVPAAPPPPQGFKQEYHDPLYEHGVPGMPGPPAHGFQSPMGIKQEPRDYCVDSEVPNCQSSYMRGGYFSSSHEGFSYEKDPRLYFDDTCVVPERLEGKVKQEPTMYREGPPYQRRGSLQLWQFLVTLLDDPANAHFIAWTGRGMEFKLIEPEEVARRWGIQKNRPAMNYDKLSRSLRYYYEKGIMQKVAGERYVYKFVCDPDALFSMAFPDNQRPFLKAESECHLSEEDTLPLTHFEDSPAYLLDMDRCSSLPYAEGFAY

Consider ACCGAC, for which the binding signal with FEV is 1.36 fold enrichment (6-mer frequency, TF over GST control); with ETV5 it was 1.31 fold enrichment (6-mer frequency, TF over GST control); in the test with HSF1 it was 1.05 fold enrichment (6-mer frequency, TF over GST control); with SPIC it was 1.37 fold enrichment (6-mer frequency, TF over GST control); with ELF4, 1.31 fold enrichment (6-mer frequency, TF over GST control); in the test with ELK4, 1.24 fold enrichment (6-mer frequency, TF over GST control). The binding signal in the test with ETV2 is 1.36 fold enrichment (6-mer frequency, TF over GST control); with ELF3, 1.17 fold enrichment (6-mer frequency, TF over GST control); with CRX it was 1.05 fold enrichment (6-mer frequency, TF over GST control); with ETV1, 1.37 fold enrichment (6-mer frequency, TF over GST control); with ERF it was 1.29 fold enrichment (6-mer frequency, TF over GST control); with ETV3L it was 1.44 fold enrichment (6-mer frequency, TF over GST control). Also, the binding signal with ETS2 was 1.38 fold enrichment (6-mer frequency, TF over GST control); with SPDEF it was 1.37 fold enrichment (6-mer frequency, TF over GST control); with ETV7 it was 1.25 fold enrichment (6-mer frequency, TF over GST control); with ELF5, 1.25 fold enrichment (6-mer frequency, TF over GST control); with ETV3, 1.27 fold enrichment (6-mer frequency, TF over GST control); with ETV6, 1.41 fold enrichment (6-mer frequency, TF over GST control).
